The entries come from a sample that favours hits as a whole.
CD40 NFkB inh: CD40 pathway inhibition in BL2 cells; BL2 NF-kB luciferase reporter, CD40L-induced, 4 h; inhibition, % at 10 µM; 0.94% of 83,000 active;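 active = mean inhibition of at least 50% with a set share of replicates also reaching that level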;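 also: 0% = neutral control wells and 100% = IKK inhibitor VII at 50 µM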
Active calls of the source: *; ! = not confirmed by another sample; [ ] = remark or other dose.

SMILES | CD40 NFkB inh
O=C(Cc1ccccn1)N1CCCCN2[C@H](C1)[C@H](c1ccc(Br)cc1)[C@@H]2CO | 2.4[25 µM]
CN1[C@@H]2c3cccc(=O)n3C[C@H]1[C@H](CO)[C@H]2C(=O)NCC1CC1 | 15.2
COC(=O)[C@H]1[C@H](CO)[C@H]2Cn3c(ccc(-c4cccc(C(=O)N(C)C)c4)c3=O)[C@@H]1N2C(=O)NC(C)C | -2.7[25 µM]
C[C@]12CC[C@@H](O)C[C@@H]1CC[C@@H]1[C@@H]2CC[C@]2(C)C(=O)CC[C@@H]12 | 11.9
CCN(CC)C(=O)c1ccc(NC(=O)Nc2ccccc2F)cc1 | 83.5*
C/C=C/c1ccc([C@@H]2[C@H]3CN(C(=O)Cc4cccnc4)CCCCN3[C@H]2CO)cc1 | -8.6[25 µM]
O=C(Cc1ccncc1)N1CCCCN2[C@H](CO)[C@@H](c3ccc(-c4ccncc4)cc3)[C@H]2C1 | 5.6[25 µM]
C[C@]12CC[C@H](O)C[C@H]1CC[C@@H]1[C@@H]2CC[C@]2(C)[C@@H](c3ccc(=O)oc3)CC[C@]12O | 58.2*[25 µM]
Cn1ncnc2c(=O)n(C)c(=O)nc1-2 | 86.0*
O=C(Cc1ccccc1)N1CCCCN2[C@@H](CO)[C@H](c3ccc(C#Cc4ccccc4)cc3)[C@@H]2C1 | 10.2
CN1[C@@H]2CN(S(C)(=O)=O)C[C@H]1C2c1ccccc1 (stereo partly specified) | 3.9
C=CCN1[C@@H]2CN(CC(F)(F)F)C[C@H]1C2c1ccc(Br)cc1 (stereo partly specified) | -7.1
O=C(O)C[C@H]1CC[C@@H]2NC[C@H](O)COC[C@H]2O1 | -1.0[25 µM]
CN1[C@@H](CO)[C@@H]2c3ccccc3NC[C@@H]21 | -11.2[25 µM]
C[C@@H]1CN([C@@H](C)CO)C(=O)c2c(c3ccccc3n2C)-c2ccccc2CO[C@@H]1CN(C)C(=O)Oc1ccccc1 | -0.1
CC(=O)N1C[C@@H]2N[C@H](C1)C2c1ccc(Br)cc1 (stereo partly specified) | -7.7
CN(C)CC#Cc1ccc([C@@H]2[C@@H](CO)N3CCCCN(C(=O)Cc4ccccn4)C[C@H]23)cc1 | -4.7[25 µM]
COC(=O)C12OCC34C(CC5C(C)=C(O)C(=O)CC5(C)C3C(O)C1O)OC(=O)C(OC(=O)/C=C(\C)C(C)C)C24 (stereo unspecified) | 92.2*
C/C=C/c1ccc(C2[C@H]3CNC[C@@H]2N3CC2CC2)cc1 (stereo partly specified) | -4.5[25 µM]
CC(=O)OCC12CC(OC(=O)CC(C)C)C(C)=CC1OC1C(O)C(OC(C)=O)C2(C)C12CO2 (stereo unspecified) | 65.0*
CC1OC(OC2C(O)CC(OC3C(O)CC(OC4CCC5(C)C(CCC6C5CCC5(C)C(C7=CC(=O)OC7)C(O)CC65O)C4)OC3C)OC2C)CC(O)C1O (stereo unspecified) | 57.6*
CCN(CC)CCOC1CCC2(C)C(=CCC3C4CCC(=O)C4(C)CCC32)C1 (stereo unspecified) | -10.9[25 µM]
CN1[C@@H]2CN(CC3CC3)C[C@H]1C2c1ccc(Br)cc1 (stereo partly specified) | -14.0
COC(=O)[C@H]1[C@H](CO)[C@H]2Cn3c(ccc(-c4cncnc4)c3=O)[C@@H]1N2S(=O)(=O)c1ccccc1C | -10.2[25 µM]
CC(=O)N1C[C@@H]2C(c3ccccc3)[C@H](C1)N2CC1CC1 (stereo partly specified) | -0.8
SMILES | CD40 NFkB inh
COc1ccc(C#Cc2ccc([C@H]3[C@@H](CO)N4CCCCN(C(=O)Cc5ccccc5)C[C@H]34)cc2)cc1 | -5.9
O=C(Cc1cccnc1)N1CCCCN2[C@@H](CO)[C@H](c3ccc(C#CC4(O)CCCC4)cc3)[C@@H]2C1 | 4.8[25 µM]
O=C(Cc1ccncc1)N1CCCCN2[C@@H](CO)[C@H](c3ccc(C#Cc4ccccc4F)cc3)[C@@H]2C1 | -2.1[25 µM]
CC(C)NC(=O)N1[C@@H]2Cn3c(ccc(-c4cccc(C(=O)N(C)C)c4)c3=O)[C@H]1[C@@H](C(=O)O)[C@@H]2CO | 4.3[25 µM]
C=CCN1CCC23c4c5ccc(O)c4OC2C(=O)CCC3(O)C1C5 (stereo unspecified) | -4.0[25 µM]
O=C(Cc1cccnc1)N1CCCCN2[C@H](CO)[C@@H](c3ccc(C#CC4(O)CCCC4)cc3)[C@H]2C1 | -1.8[25 µM]
C[C@]12CCC3C(CC[C@H]4C[C@@H](O)CC[C@]34C)C1C[C@@H](O)[C@@H]2O (stereo partly specified) | 1.1
CC(C)(C)n1cc(C(=O)c2ccc3ccccc3c2O)cn1 | 54.5*
O=[N+]([O-])c1ccc(N2CCOCC2)c2c1no[n+]2[O-] | 86.0*
COC(=O)[C@@H]1[C@@H](CO)[C@@H]2Cn3c(ccc(-c4cccc(C(=O)N(C)C)c4)c3=O)[C@H]1N2CC1CC1 | -6.6[25 µM]
COP(=S)(OC)SCN1C(=O)c2ccccc2C1=O | 32.1*
COC(=O)[C@H]1[C@H](CO)[C@H]2Cn3c(ccc(-c4ccccc4F)c3=O)[C@@H]1N2Cc1cccnc1 | -11.2[25 µM]
OC[C@@H]1Nc2ccc(C#Cc3cccnc3)cc2[C@@H]2NCC[C@H]12 | -2.0[25 µM]
C/C=C/c1ccc(C2[C@@H]3CN(C(C)=O)C[C@H]2N3)cc1 (stereo partly specified) | 11.0[25 µM]
CC(=O)OC1CC2(O)C3CCC4CC(O)CCC4(C)C3CCC2(C)C1C1=CC(=O)OC1 (stereo unspecified) | 75.0*
O=[N+]([O-])c1ccc(N2CCCCC2)c2ncccc12 | -8.1
COc1ccc(C#Cc2ccc([C@@H]3[C@H](CO)N4CCCCN(C(=O)Cc5ccccc5)C[C@@H]34)cc2)cc1 | -27.3
CCOC(=O)c1ncn2c1C1CCCN1C(=O)c1cc(OC)ccc1-2 (stereo unspecified) | 3.5[25 µM]
CCN(CC)C(=O)c1ccc(NC(=O)c2cccc(S(=O)(=O)N3CCN(Cc4ccccc4)CC3)c2)cc1 | 17.5
N#Cc1ccc(-c2ccc([C@H]3[C@@H](CO)N4CCCCN(C(=O)Cc5ccccc5)C[C@H]34)cc2)cc1 | 1.9[25 µM]
C/C=C/c1ccc(C2[C@@H]3CN(Cc4cocn4)C[C@H]2N3)cc1 (stereo partly specified) | -6.8[25 µM]
O=C1CCC2(O)C3Cc4ccc(O)c5c4C2(CCN3CC2CC2)C1O5 (stereo unspecified) | -8.3[25 µM]
C[C@]12CC[C@H](O)C[C@@H]1CC[C@H]1[C@H]3CCC(=O)[C@@]3(C)CC[C@@H]12 | 2.1
O=C(C1CC1)N1C[C@@H]2N[C@H](C1)[C@@H]2c1ccc(-c2ccncc2)cc1 | 69.9*
O=[N+]([O-])c1ccc(N2CC2)c([N+](=O)[O-])c1 | 0.8
SMILES | CD40 NFkB inh
c1ccc(CC(c2ccccc2)N2CCCCC2)cc1 (stereo unspecified) | -3.0[25 µM]
C/C=C/c1ccc([C@H]2[C@@H](CO)N3CCCCN(C(=O)Cc4cccnc4)C[C@@H]23)cc1 | -3.7[25 µM]
CC(=O)C1CCC2C3CCC4CC(O)CCC4(C)C3CCC12C#N (stereo unspecified) | 1.1
CS(=O)(=O)N1C[C@@H]2N[C@H](C1)C2c1ccc(Br)cc1 (stereo partly specified) | -3.8
CS(=O)(=O)N1C[C@@H]2C(c3ccccc3)[C@H](C1)N2CC1CC1 (stereo partly specified) | -5.5
CCN(CC)C(=O)c1ccc(NC(=O)c2ccc(N3CCCC3=O)cc2)cc1 | 15.8
C[C@]12CC[C@H]3[C@@H](CCC4=CC(=O)CC[C@@]43C)[C@@H]1CC[C@H]2O | 0.9[25 µM]
CN1[C@@H]2CN(S(C)(=O)=O)C[C@H]1C2c1ccc(Br)cc1 (stereo partly specified) | 27.8*!
